Measurements as given in the supplement of paper PMC10849652.
Targets with a hit are over-represented here; the source holds about 7,900 in all. About 0.6% of all pairs of compound and target were hits. Unmarked numbers belong to inactive results.

Columns and labels:
Assay in all cases: log2 fold change, soluble protein after heating vs DMSO (PISA); higher = thermal stabilisation; K562 cells, 10 uM, 30 min; active = over 0.2 and 3.5 SD of the protein, either way, in both replicates (recomputed)
[1] = compound: CC[C@@H]1C(=O)N(C)c2cnc(Nc3ccc(C(=O)NC4CCN(C)CC4)cc3OC)nc2N1C1CCCC1
Method in brief: (§1)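 K562 cells at 2×10^6 cells/mL were treated with 10 μM compound for 30 min. Aliquots were heated for 3 min across 48°C-58°C, pooled, and extracted in PBS with 0.5% NP-40 at 4°C; soluble protein was the supernatant after 21,000xg for 90 min. Soluble protein was quantified by TMTpro 16plex LC-MS/MS with channel sums equalised, and reported as log2 fold change in thermal stability against DMSO controls, with values from duplicates.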

volasertib = compound: CC[C@@H]1C(=O)N(C)c2cnc(Nc3ccc(C(=O)N[C@H]4CC[C@H](N5CCN(CC6CC6)CC5)CC4)cc3OC)nc2N1C(C)C [volasertib]
Method in brief: as §1

[2] = compound: CC[C@H](C)N1C=C(C2=C(C=C(C=C21)C3=CN=C(C=C3)N4CCNCC4)C(=O)NCC5=C(C=C(NC5=O)C)C)C
Method in brief: as §1

epoxomicin = compound: CC[C@H](C)[C@@H](C(=O)N[C@@H]([C@@H](C)O)C(=O)N[C@@H](CC(C)C)C(=O)[C@]1(CO1)C)NC(=O)[C@H]([C@@H](C)CC)N(C)C(=O)C [epoxomicin]
Method in brief: as §1

[3] = compound: CCn1c(C(=O)N(C2CC2)C2CC2)cc2c3c(ncn3C)c(Nc3cc(C)n(C)n3)nc21
Method in brief: as §1

[4] = compound: CCn1cc(-c2ccnc3[nH]c(-c4cccc(CN(C)C)c4)cc23)c(-c2ccc(NC(=O)N(C)C)cc2)n1
Method in brief: as §1

[5] = compound: CN(C)CC(=O)Nc1ccc2[nH]c(=O)c3ccccc3c2c1
Method in brief: as §1

rosiglitazone = compound: CN(CCOC1=CC=C(C=C1)C[C@H]2C(=O)NC(=O)S2)C3=CC=CC=N3 (racemic) [rosiglitazone]
Method in brief: as §1

[6] = compound: CN1C2=C(C3=C1C(=O)N(N=C3)CC4=CC(=CC=C4)N)SC(=C2)S(=O)C
Method in brief: as §1

[7] = compound: CN1CCC(CNc2ccc3ncc(-c4cccc(OC(F)(F)F)c4)n3n2)CC1
Method in brief: as §1

saracatinib = compound: CN1CCN(CCOc2cc(OC3CCOCC3)c3c(Nc4c(Cl)ccc5c4OCO5)ncnc3c2)CC1 [saracatinib]
Method in brief: as §1

sotrastaurin = compound: CN1CCN(c2nc(C3=C(c4c[nH]c5ccccc45)C(=O)NC3=O)c3ccccc3n2)CC1 [sotrastaurin]
Method in brief: as §1

alvocidib = compound: CN1CC[C@H](c2c(O)cc(O)c3c(=O)cc(-c4ccccc4Cl)oc23)[C@H](O)C1 [alvocidib]
Method in brief: as §1

Tubastatin A = compound: CN1CCc2c(c3ccccc3n2Cc2ccc(C(=O)NO)cc2)C1 [Tubastatin A]
Method in brief: as §1

[8] = compound: CNC(=O)C1=CC=CC=C1NC2=NC(=NC=C2Cl)NC3=C(C=C(C=C3)N4CCOCC4)OC
Method in brief: as §1

defactinib = compound: CNC(=O)c1ccc(Nc2ncc(C(F)(F)F)c(NCc3nccnc3N(C)S(C)(=O)=O)n2)cc1 [defactinib]
Method in brief: as §1

rucaparib = compound: CNCc1ccc(-c2[nH]c3cc(F)cc4c3c2CCNC4=O)cc1 [rucaparib]
Method in brief: as §1

[9] = compound: CNc1nc(-c2ccc3c(N)n[nH]c3c2)cc(N2C[C@@H](C(=O)NC3CCCCC3)CC[C@H]2C)n1
Method in brief: as §1

encorafenib = compound: COC(=O)N[C@@H](C)CNc1nccc(-c2cn(C(C)C)nc2-c2cc(Cl)cc(NS(C)(=O)=O)c2F)n1 [encorafenib]
Method in brief: as §1

[10] = compound: COC(=O)[C@H](CCSC)NC(=O)C1=C(C=C(C=C1)NC[C@H](CS)N)C2=CC=CC=C2
Method in brief: as §1

UniProt Q8TEM1, sequence (Q8TEM1 whole entry, looked up): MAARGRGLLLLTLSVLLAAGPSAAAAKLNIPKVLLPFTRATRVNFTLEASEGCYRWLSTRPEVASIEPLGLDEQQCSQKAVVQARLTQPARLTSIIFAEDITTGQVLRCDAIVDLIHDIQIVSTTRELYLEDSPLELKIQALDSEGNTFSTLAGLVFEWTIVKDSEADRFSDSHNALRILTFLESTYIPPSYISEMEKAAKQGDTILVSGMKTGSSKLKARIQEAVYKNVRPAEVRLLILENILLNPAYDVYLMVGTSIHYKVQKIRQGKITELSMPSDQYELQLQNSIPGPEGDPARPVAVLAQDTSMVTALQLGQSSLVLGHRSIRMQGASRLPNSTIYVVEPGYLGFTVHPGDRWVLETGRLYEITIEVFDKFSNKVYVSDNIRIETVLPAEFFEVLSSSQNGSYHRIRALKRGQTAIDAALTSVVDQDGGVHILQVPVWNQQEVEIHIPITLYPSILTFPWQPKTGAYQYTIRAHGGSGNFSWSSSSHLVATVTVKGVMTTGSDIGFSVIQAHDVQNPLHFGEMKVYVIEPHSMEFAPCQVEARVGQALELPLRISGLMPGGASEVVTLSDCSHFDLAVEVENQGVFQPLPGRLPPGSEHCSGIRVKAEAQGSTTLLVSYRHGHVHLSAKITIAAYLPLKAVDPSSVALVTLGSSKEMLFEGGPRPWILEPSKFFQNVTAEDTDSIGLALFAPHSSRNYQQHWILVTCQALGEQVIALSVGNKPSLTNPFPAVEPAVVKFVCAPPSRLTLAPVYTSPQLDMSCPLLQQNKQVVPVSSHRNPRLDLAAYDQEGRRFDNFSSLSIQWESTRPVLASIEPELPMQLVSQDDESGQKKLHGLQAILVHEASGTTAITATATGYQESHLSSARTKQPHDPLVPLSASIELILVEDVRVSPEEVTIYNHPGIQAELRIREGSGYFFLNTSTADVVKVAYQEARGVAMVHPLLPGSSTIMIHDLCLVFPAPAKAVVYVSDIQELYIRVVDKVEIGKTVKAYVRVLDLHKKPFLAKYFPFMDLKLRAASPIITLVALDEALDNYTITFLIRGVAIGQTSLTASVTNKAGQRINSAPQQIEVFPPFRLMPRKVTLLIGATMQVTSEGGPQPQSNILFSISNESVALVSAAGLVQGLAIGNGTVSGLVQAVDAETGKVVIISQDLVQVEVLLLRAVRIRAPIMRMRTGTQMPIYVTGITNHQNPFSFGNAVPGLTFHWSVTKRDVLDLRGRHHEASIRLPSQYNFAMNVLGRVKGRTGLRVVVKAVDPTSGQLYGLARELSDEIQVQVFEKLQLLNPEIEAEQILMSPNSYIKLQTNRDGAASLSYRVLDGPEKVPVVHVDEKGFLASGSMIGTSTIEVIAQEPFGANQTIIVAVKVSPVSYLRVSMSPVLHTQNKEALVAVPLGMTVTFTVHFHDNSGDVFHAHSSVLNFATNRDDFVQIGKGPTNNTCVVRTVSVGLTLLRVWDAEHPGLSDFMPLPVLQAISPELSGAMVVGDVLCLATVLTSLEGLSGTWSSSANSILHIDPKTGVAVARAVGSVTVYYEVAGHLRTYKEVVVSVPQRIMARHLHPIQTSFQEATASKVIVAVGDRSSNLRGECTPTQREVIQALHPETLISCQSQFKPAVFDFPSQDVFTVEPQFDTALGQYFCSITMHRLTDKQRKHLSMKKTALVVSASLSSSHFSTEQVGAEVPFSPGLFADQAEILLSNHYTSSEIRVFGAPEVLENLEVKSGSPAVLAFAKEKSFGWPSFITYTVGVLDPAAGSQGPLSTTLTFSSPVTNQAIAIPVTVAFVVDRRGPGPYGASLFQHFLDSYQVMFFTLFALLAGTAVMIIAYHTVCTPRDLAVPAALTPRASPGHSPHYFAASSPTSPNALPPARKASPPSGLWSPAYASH
UniProt P00846, sequence (P00846 whole entry, looked up): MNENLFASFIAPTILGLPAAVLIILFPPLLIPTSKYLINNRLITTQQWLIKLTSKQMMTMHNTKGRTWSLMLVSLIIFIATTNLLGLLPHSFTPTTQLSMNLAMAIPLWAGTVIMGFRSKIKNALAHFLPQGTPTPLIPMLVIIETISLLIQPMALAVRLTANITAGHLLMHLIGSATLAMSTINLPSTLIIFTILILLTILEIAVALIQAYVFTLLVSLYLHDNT
UniProt Q00013, sequence (Q00013 whole entry, looked up): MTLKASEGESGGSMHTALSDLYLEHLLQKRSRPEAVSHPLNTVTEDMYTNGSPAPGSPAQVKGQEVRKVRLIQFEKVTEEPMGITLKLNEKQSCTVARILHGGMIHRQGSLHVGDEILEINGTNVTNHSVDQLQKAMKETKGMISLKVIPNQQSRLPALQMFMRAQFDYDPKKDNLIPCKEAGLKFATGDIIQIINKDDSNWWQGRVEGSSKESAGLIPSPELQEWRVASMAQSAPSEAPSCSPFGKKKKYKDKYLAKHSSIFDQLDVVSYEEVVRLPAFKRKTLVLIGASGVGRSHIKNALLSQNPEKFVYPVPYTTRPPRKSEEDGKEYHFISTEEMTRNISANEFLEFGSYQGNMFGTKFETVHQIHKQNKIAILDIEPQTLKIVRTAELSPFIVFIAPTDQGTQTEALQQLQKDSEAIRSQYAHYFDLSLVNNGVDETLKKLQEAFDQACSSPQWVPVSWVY
UniProt Q9Y314, sequence (Q9Y314 whole entry, looked up): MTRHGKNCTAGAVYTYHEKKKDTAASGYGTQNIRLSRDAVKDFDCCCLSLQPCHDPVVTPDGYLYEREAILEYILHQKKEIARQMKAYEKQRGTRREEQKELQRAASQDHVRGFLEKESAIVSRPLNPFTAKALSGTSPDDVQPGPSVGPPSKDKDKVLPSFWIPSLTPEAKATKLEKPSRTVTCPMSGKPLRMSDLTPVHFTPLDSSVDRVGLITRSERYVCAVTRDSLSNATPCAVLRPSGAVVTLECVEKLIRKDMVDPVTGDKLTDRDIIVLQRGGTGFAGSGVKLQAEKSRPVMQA
UniProt Q96DE0, sequence (Q96DE0 whole entry, looked up): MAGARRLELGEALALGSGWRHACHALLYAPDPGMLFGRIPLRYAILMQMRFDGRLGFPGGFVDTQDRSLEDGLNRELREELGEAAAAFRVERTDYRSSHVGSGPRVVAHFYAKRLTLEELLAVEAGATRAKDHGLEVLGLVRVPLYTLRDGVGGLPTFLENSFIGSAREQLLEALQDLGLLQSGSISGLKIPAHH
UniProt Q8NCE2, sequence (Q8NCE2 whole entry, looked up): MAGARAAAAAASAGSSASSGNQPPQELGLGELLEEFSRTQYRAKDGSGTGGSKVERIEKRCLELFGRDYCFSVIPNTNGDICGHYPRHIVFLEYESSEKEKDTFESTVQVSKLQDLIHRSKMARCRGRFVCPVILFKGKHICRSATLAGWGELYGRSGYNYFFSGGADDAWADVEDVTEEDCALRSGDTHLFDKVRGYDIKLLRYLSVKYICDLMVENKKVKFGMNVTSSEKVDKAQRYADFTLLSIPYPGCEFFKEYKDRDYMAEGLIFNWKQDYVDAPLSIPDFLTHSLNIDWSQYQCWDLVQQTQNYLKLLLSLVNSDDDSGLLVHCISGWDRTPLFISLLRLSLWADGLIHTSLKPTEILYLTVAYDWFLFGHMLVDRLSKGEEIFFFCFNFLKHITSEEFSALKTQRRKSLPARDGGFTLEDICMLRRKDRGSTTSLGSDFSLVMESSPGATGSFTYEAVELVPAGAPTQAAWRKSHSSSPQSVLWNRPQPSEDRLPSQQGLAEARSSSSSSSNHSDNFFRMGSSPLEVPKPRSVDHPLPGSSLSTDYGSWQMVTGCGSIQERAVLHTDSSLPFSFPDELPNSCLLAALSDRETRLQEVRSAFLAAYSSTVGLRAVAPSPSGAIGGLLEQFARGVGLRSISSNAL
UniProt O15118, sequence (O15118 whole entry, looked up): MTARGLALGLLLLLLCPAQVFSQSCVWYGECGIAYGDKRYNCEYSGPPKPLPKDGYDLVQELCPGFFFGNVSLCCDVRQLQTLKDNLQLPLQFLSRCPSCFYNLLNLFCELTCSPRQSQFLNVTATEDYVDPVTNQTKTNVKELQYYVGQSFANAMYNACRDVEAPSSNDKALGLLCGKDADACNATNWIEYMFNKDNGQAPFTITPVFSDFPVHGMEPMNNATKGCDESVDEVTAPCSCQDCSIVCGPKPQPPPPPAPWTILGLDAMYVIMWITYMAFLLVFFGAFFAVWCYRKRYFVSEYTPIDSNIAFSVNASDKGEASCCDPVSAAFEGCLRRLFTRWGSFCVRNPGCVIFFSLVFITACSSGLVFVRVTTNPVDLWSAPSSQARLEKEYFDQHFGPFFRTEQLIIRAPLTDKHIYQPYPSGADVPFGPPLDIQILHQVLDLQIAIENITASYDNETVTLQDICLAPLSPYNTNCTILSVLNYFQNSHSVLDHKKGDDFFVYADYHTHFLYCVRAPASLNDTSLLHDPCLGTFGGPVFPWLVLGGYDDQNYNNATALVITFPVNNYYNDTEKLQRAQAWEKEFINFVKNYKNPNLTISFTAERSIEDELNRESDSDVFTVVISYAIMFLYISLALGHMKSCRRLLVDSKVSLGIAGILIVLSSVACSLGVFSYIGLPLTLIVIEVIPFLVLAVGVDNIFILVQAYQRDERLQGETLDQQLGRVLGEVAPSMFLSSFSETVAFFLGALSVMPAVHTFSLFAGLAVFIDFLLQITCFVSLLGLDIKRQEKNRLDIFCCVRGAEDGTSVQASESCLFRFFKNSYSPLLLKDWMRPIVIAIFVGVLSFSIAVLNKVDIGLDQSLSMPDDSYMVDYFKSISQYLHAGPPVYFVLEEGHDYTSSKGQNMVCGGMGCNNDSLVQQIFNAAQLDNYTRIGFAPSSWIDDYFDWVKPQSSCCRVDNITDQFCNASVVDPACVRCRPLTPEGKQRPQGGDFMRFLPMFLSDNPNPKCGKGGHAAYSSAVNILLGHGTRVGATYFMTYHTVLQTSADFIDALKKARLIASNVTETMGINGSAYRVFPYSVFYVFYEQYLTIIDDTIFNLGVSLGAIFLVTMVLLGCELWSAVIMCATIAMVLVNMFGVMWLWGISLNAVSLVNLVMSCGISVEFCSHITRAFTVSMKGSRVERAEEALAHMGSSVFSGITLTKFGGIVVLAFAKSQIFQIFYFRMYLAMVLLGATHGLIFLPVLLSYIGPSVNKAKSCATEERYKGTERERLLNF

Target | log2 fold change [1] | log2 fold change (volasertib) | log2 fold change [2] | log2 fold change (epoxomicin) | log2 fold change [3] | log2 fold change [4] | log2 fold change [5] | log2 fold change (rosiglitazone) | log2 fold change [6] | log2 fold change [7] | log2 fold change (saracatinib) | log2 fold change (sotrastaurin) | log2 fold change (alvocidib) | log2 fold change (Tubastatin A) | log2 fold change [8] | log2 fold change (defactinib) | log2 fold change (rucaparib) | log2 fold change [9] | log2 fold change (encorafenib) | log2 fold change [10]
MPP1 (UniProt Q00013) | -0.039 | -0.112 | 0.063 | 0.058 | -0.025 | -0.051 | 0.011 | 0.051 | 0.043 | -0.256 (active) | -0.023 | -0.085 | -0.022 | 0.051 | 0.073 | -0.082 | 0.104 | 0.059 | 0.067 | -0.047
NUP210 (UniProt Q8TEM1) | -0.001 | -0.12 | 0 | 0.03 | 0.002 | -0.053 | 0.03 | 0.03 | -0.026 | -0.348 (active) | 0.017 | -0.019 | -0.04 | -0.003 | -0.147 | -0.021 | -0.039 | -0.07 | 0.027 | -0.035
OAT (UniProt P04181) | 0.049 | 0.1 | 0.021 | 0.043 | -0.041 | -0.1 | 0.004 | -0.006 | -0.102 | -0.164 | -0.002 | -0.016 | -0.125 | 0.013 | 0.084 | -0.058 | -0.047 | -0.04 | -0.061 | 0.024
NOSIP (UniProt Q9Y314) | -0.373 | -1.06 (active) | 0.151 | 0.104 | -0.129 | -0.017 | 0.196 | 0.052 | 0.109 | 0.097 | -0.045 | -0.28 | -0.098 | 0.199 | 0.05 | -0.199 | 0.003 | -0.106 | 0.181 | -0.182
NPC1 (UniProt O15118) | -0.016 | -0.072 | -0.031 | -0.02 | 0.009 | 0.005 | -0.029 | -0.018 | 0.004 | 0.012 | 0.077 | 0.007 | 0.041 | -0.045 | 0.02 | 0.01 | -0.147 | -0.049 | -0.012 | -0.006
MRPS2 (UniProt Q9Y399) | -0.048 | 0.037 | 0.053 | 0.02 | -0.01 | -0.045 | 0.031 | -0.003 | 0.016 | 0.044 | -0.243 | -0.145 | 0.005 | 0.036 | -0.021 | 0.034 | 0.104 | 0.035 | 0.084 | -0.088
MT-ATP6 (UniProt P00846) | 0.043 | -0.091 | -0.057 | 0.105 | -0.053 | -0.152 | -0.095 | 0.502 | -0.239 | -0.16 | 0.253 | -0.059 | -0.058 | 0.122 | -0.018 | -0.095 | 0.06 | -0.176 | 0.016 | 0.05
MRPS9 (UniProt P82933) | 0.094 | 0.109 | 0.076 | -0.009 | -0.082 | 0.027 | -0.004 | 0.012 | 0.071 | 0.001 | -0.064 | -0.072 | 0.043 | 0.04 | 0.013 | 0.056 | 0.087 | 0.136 | 0.05 | -0.081
OXSM (UniProt Q9NWU1) | -0.063 | -0.017 | -0.022 | 0.018 | -0.048 | -0.003 | -0.005 | 0.02 | -0.025 | 0.058 | 0.095 | 0.067 | -0.046 | -0.01 | 0.038 | -0.059 | -0.018 | -0.033 | -0.007 | -0.019
NUDT16 (UniProt Q96DE0) | 0.038 | 0.033 | -0.059 | 0.009 | -0.019 | -0.073 | -0.011 | -0.048 | -0.069 | -0.035 | 0.063 | -0.031 | -0.075 | 0.009 | -0.057 | -0.024 | 0.009 | -0.004 | -0.017 | -0.05
MTMR14 (UniProt Q8NCE2) | -0.194 | -0.622 (active) | 0.037 | 0.019 | 0.009 | -0.056 | 0.001 | 0.026 | 0.022 | -0.039 | -0.037 | -0.042 | -0.059 | 0 | 0.008 | -0.058 | -0.017 | -0.064 | -0.026 | 0.038
MRPS10 (UniProt P82664) | 0.02 | 0.027 | 0.088 | -0.022 | -0.021 | 0.045 | 0.085 | 0.003 | 0.066 | 0.068 | -0.029 | -0.076 | -0.007 | 0.035 | -0.034 | -0.071 | 0.006 | 0.097 | 0.014 | -0.055
NELFB isoform 2 (UniProt Q8WX92) | -0.176 | -0.68 (active) | 0.118 | 0.072 | -0.057 | -0.012 | 0.068 | 0.041 | -0.02 | -0.116 | -0.016 | -0.065 | -0.199 | 0.04 | -0.026 | -0.199 | -0.034 | -0.005 | 0.079 | -0.057
NUMA1 (UniProt Q14980) | 0.065 | 0.034 | 0.039 | -0.044 | -0.031 | 0.068 | 0.003 | -0.035 | 0.115 | -0.191 | -0.069 | -0.235 | -0.063 | 0.14 | -0.057 | -0.017 | 0.118 | 0.055 | 0.174 | -0.009
P4HA2 (UniProt O15460) | 0.08 | -0.012 | -0.006 | -0.257 | -0.038 | 0.138 | -0.036 | -0.126 | 0.112 | 0.118 | 0.002 | -0.033 | 0.004 | 0.098 | 0.003 | 0.085 | 0.145 | 0.016 | -0.019 | 0.001
MRPS24 (UniProt Q96EL2) | -0.004 | 0.121 | 0.126 | -0.067 | -0.031 | -0.095 | 0 | -0.026 | -0.004 | 0.07 | -0.153 | -0.124 | -0.202 | 0.024 | 0.067 | 0.041 | 0.153 | 0.137 | 0.08 | -0.108
